# Assay results reported in the supplement of paper PMC9794691.
# Legend:
# H1975 [1] = assay: area under confluence curve of compound monotherapy; compare to DMSO control AUC of the same experiment (AUC (confluence x time, arbitrary))
# How it was run: (§1)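 Adenocarcinoma lines were grown in RPMI 1640 with 10% FBS at 37 °C and 5% CO2, seeded at 20,000–30,000 cells/well in 48-well plates, and treated the next day with test compound alone at one dose: 1 uM or the highest dose giving <50% parental inhibition. Every 3–4 days the wells were washed with PBS and the drug was refreshed, and medium was drug-free from the DTP stage (10–21 days). IncuCyte tracked confluence until wells given only an EGFR inhibitor regrew. Area under the confluence curve was calculated in Prism, taking the median of triplicates where run, and set beside the vehicle value from the same experiment.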
# HCC2279 [2] = assay: as above
# How it was run: as §1
# HCC2935 [3] = assay: as above
# How it was run: as §1
# HCC4006 [4] = assay: as above
# How it was run: as §1
# HCC827 [5] = assay: as above
# How it was run: as §1
# II-18 [6] = assay: as above
# How it was run: as §1
# PC9 = assay: area under confluence curve of osimertinib + compound combination regimen (DTP regrowth); compare to osimertinib-only DTP control AUC of the same experiment (AUC (confluence x time, arbitrary))
# How it was run: (§2)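 The area under the IncuCyte confluence–time curve, calculated in Prism and taken as the median of triplicates where available, is the value reported. It was measured in EGFR-mutant NSCLC lines that received the EGFR inhibitor either alone, followed by a test compound, or together with a fixed-dose test compound until the persister stage (10–21 days) and then drug-free medium. Medium was refreshed every 3–4 days until the inhibitor-only wells were confluent again.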
# H1975 [7] = assay: as above; details: test compound dose 1000 nM, DMSO control AUC in same experiment: 20657
# How it was run: as §2
# HCC2279 [8] = assay: as above; details: test compound dose 1000 nM, DMSO control AUC in same experiment: 9426
# How it was run: as §2
# HCC2935 [9] = assay: as above; details: test compound dose 1000 nM, DMSO control AUC in same experiment: 13875
# How it was run: as §2
# HCC4006 [10] = assay: as above; details: test compound dose 1000 nM, DMSO control AUC in same experiment: 16638
# How it was run: as §2
# HCC827 [11] = assay: as above; details: test compound dose 1000 nM, DMSO control AUC in same experiment: 27404
# How it was run: as §2
# II-18 [12] = assay: as above; details: test compound dose 1000 nM, DMSO control AUC in same experiment: 18482
# How it was run: as §2
# [13] = test compound dose 1000 nM, dosing schedule: sequential, osimertinib-only DTP control AUC in same experiment: 15163, DMSO control AUC in same experiment: 28684
# [14] = test compound dose 1000 nM, dosing schedule: upfront, osimertinib-only DTP control AUC in same experiment: 21337, DMSO control AUC in same experiment: 28684
compound,measurement,setting,value
C[C@@H](Oc1cc(-c2cnn(C3CCNCC3)c2)cnc1N)c1c(Cl)ccc(F)c1Cl [Crizotinib],area under confluence curve,"H1975 [1]; 1000 nM, DMSO control AUC in same experiment: 15857",9870
same,area under confluence curve,"HCC2279 [2]; 1000 nM, DMSO control AUC in same experiment: 14404",13900
same,area under confluence curve,"HCC2935 [3]; 1000 nM, DMSO control AUC in same experiment: 19215",19300
same,area under confluence curve,"HCC4006 [4]; 1000 nM, DMSO control AUC in same experiment: 18415",16500
same,area under confluence curve,"HCC827 [5]; 1000 nM, DMSO control AUC in same experiment: 21320",19500
same,area under confluence curve,"II-18 [6]; 1000 nM, DMSO control AUC in same experiment: 11834",6690
Cn1cc(CNCC2CCN(c3ncc(C(=O)NO)cn3)CC2)c2ccccc21 [Quisinostat],area under confluence curve,"H1975 [1]; 10 nM, DMSO control AUC in same experiment: 20657",8960
same,area under confluence curve,"HCC2279 [2]; 10 nM, DMSO control AUC in same experiment: 29252",18800
same,area under confluence curve,"HCC2935 [3]; 10 nM, DMSO control AUC in same experiment: 13875",8250
same,area under confluence curve,"HCC4006 [4]; 10 nM, DMSO control AUC in same experiment: 16638",11600
same,area under confluence curve,"HCC827 [5]; 10 nM, DMSO control AUC in same experiment: 27404",25100
same,area under confluence curve,"II-18 [6]; 10 nM, DMSO control AUC in same experiment: 7080",3280
Cn1cnc2c(F)c(Nc3ccc(Br)cc3Cl)c(C(=O)NOCCO)cc21 [Selumetinib],area under confluence curve,"H1975 [1]; 300 nM, DMSO control AUC in same experiment: 14522",17100
same,area under confluence curve,"HCC2279 [2]; 300 nM, DMSO control AUC in same experiment: 40085",37400
same,area under confluence curve,"HCC2935 [3]; 300 nM, DMSO control AUC in same experiment: 15413",17800
same,area under confluence curve,"HCC4006 [4]; 300 nM, DMSO control AUC in same experiment: 10921",11800
same,area under confluence curve,"HCC827 [5]; 300 nM, DMSO control AUC in same experiment: 48895",45800
same,area under confluence curve,"II-18 [6]; 300 nM, DMSO control AUC in same experiment: 18482",15300
Cc1nc2nc(C)c(O[C@@H]3CCN(c4ccc(-c5ccc(CN6CCOCC6)nn5)cc4)C3)c(C)n2n1 + C=CC(=O)Nc1cc(Nc2nccc(-c3cn(C)c4ccccc34)n2)c(OC)cc1N(C)CCN(C)C [osimertinib],area under confluence curve,"PC9; test compound dose 1000 nM, dosing schedule: sequential, osimertinib-only DTP control AUC in same experiment: 10725, DMSO control AUC in same experiment: 30578",14600
same,area under confluence curve,"PC9; test compound dose 1000 nM, dosing schedule: upfront, osimertinib-only DTP control AUC in same experiment: 10245, DMSO control AUC in same experiment: 30578",12400
CC(=O)Nc1cccc(-n2c(=O)n(C3CC3)c(=O)c3c(Nc4ccc(I)cc4F)n(C)c(=O)c(C)c32)c1 [Trametinib] + C=CC(=O)Nc1cc(Nc2nccc(-c3cn(C)c4ccccc34)n2)c(OC)cc1N(C)CCN(C)C [osimertinib],area under confluence curve,"PC9; test compound dose 10 nM, dosing schedule: sequential, osimertinib-only DTP control AUC in same experiment: 14554, DMSO control AUC in same experiment: 49189",10400
same,area under confluence curve,"PC9; test compound dose 10 nM, dosing schedule: sequential, osimertinib-only DTP control AUC in same experiment: 14708, DMSO control AUC in same experiment: 21341",3390
same,area under confluence curve,"PC9; test compound dose 10 nM, dosing schedule: upfront, osimertinib-only DTP control AUC in same experiment: 21313, DMSO control AUC in same experiment: 21341",6970
same,area under confluence curve,"PC9; test compound dose 10 nM, dosing schedule: upfront, osimertinib-only DTP control AUC in same experiment: 24473, DMSO control AUC in same experiment: 49189",9410
CCOC(=O)c1ccnc(CNCC(=O)N(CC)CCN(C)C)c1 + C=CC(=O)Nc1cc(Nc2nccc(-c3cn(C)c4ccccc34)n2)c(OC)cc1N(C)CCN(C)C [osimertinib],area under confluence curve,"PC9; test compound dose 1000 nM, dosing schedule: sequential, osimertinib-only DTP control AUC in same experiment: 3562, DMSO control AUC in same experiment: 31840",3420
same,area under confluence curve,"PC9; test compound dose 1000 nM, dosing schedule: upfront, osimertinib-only DTP control AUC in same experiment: 19015, DMSO control AUC in same experiment: 31840",16700
Nc1ccc(/C=C/C(=O)NCc2cc3cc(-c4ccc(C(=O)N5CCC(F)(F)CC5)cc4)cc(-c4ccc(F)cc4)c3o2)cn1 + C=CC(=O)Nc1cc(Nc2nccc(-c3cn(C)c4ccccc34)n2)c(OC)cc1N(C)CCN(C)C [osimertinib],area under confluence curve,"PC9; test compound dose 100 nM, dosing schedule: sequential, osimertinib-only DTP control AUC in same experiment: 14258, DMSO control AUC in same experiment: 21913",6800
same,area under confluence curve,"PC9; test compound dose 100 nM, dosing schedule: upfront, osimertinib-only DTP control AUC in same experiment: 21499, DMSO control AUC in same experiment: 21913",12200
CCn1nc(C2CCN(C(=O)CCO)CC2)nc1-c1cnc(N)c(-c2nnc(C(C)(C)C)o2)n1 + C=CC(=O)Nc1cc(Nc2nccc(-c3cn(C)c4ccccc34)n2)c(OC)cc1N(C)CCN(C)C [osimertinib],area under confluence curve,"H1975 [7]; dosing schedule: sequential, osimertinib-only DTP control AUC in same experiment: 15943",6780
same,area under confluence curve,"H1975 [7]; dosing schedule: upfront, osimertinib-only DTP control AUC in same experiment: 27804",13600
same,area under confluence curve,"HCC2279 [8]; dosing schedule: sequential, osimertinib-only DTP control AUC in same experiment: 11520",11600
same,area under confluence curve,"HCC2279 [8]; dosing schedule: upfront, osimertinib-only DTP control AUC in same experiment: 21942",16800
same,area under confluence curve,"HCC2935 [9]; dosing schedule: sequential, osimertinib-only DTP control AUC in same experiment: 6271",6130
same,area under confluence curve,"HCC2935 [9]; dosing schedule: upfront, osimertinib-only DTP control AUC in same experiment: 10360",4470
same,area under confluence curve,"HCC4006 [10]; dosing schedule: sequential, osimertinib-only DTP control AUC in same experiment: 19238",16700
same,area under confluence curve,"HCC4006 [10]; dosing schedule: upfront, osimertinib-only DTP control AUC in same experiment: 21234",5320
same,area under confluence curve,"HCC827 [11]; dosing schedule: sequential, osimertinib-only DTP control AUC in same experiment: 8266",7050
same,area under confluence curve,"HCC827 [11]; dosing schedule: upfront, osimertinib-only DTP control AUC in same experiment: 13929",11000
same,area under confluence curve,"II-18 [12]; dosing schedule: sequential, osimertinib-only DTP control AUC in same experiment: 21014",11100
same,area under confluence curve,"II-18 [12]; dosing schedule: upfront, osimertinib-only DTP control AUC in same experiment: 27084",4500
same,area under confluence curve,"PC9; test compound dose 1000 nM, dosing schedule: sequential, osimertinib-only DTP control AUC in same experiment: 12535, DMSO control AUC in same experiment: 43316",3140
same,area under confluence curve,PC9; [13],9440
same,area under confluence curve,"PC9; test compound dose 1000 nM, dosing schedule: upfront, osimertinib-only DTP control AUC in same experiment: 15354, DMSO control AUC in same experiment: 43316",5490
same,area under confluence curve,PC9; [14],15400
O=C([C@@H](Cc1cccc(C(F)(F)F)c1)NS(=O)(=O)c1cc(F)c2c(c1)CCNC2)N1CCCC1 + C=CC(=O)Nc1cc(Nc2nccc(-c3cn(C)c4ccccc34)n2)c(OC)cc1N(C)CCN(C)C [osimertinib],area under confluence curve,"PC9; test compound dose 1000 nM, dosing schedule: sequential, osimertinib-only DTP control AUC in same experiment: 10968, DMSO control AUC in same experiment: 21594",10000
same,area under confluence curve,"PC9; test compound dose 1000 nM, dosing schedule: upfront, osimertinib-only DTP control AUC in same experiment: 17834, DMSO control AUC in same experiment: 21594",13600
COc1cc2nc(C)nc(N[C@H](C)c3cc(N)cc(C(F)(F)F)c3)c2cc1O[C@H]1CCOC1 + C=CC(=O)Nc1cc(Nc2nccc(-c3cn(C)c4ccccc34)n2)c(OC)cc1N(C)CCN(C)C [osimertinib],area under confluence curve,PC9; [13],11600
same,area under confluence curve,PC9; [14],11000
